Data: ChEMBL document CHEMBL1157539, “Thousands of chemical starting points for antimalarial lead identification” (Nature, 2010)

test system: Plasmodium falciparum; experiment: GSK_TCMDC: Inhibition of Plasmodium falciparum 3D7 in whole red blood cells, using parasite LDH activity as an index of growth. Test compounds present at 2uM; format: functional

Row | SMILES | Inhibition [%]
1 | O=C(NCCc1ccc(Cl)c(Cl)c1)[C@@H]1CCCN1C(=O)c1ccc(O)c(-c2cccc(C(F)(F)F)c2)c1 | 97
2 | Cc1cc(N/N=C/c2ccccc2[N+](=O)[O-])c2ccccc2n1 | 100
3 | CCCCCN1CCCC1CNS(=O)(=O)c1ccc(C(=O)Nc2ccc(C(F)(F)F)cc2)cc1.O=C(O)C(F)(F)F (stereo unspecified) | 87
4 | Cl.Cn1ncc2c3c(CCN4CCC(NCc5ccc6c(c5)NC(=O)CO6)CC4)c(Cl)cnc3ccc21 | 100
5 | ON=C(c1nc2ccccc2[nH]1)c1nc2ccccc2[nH]1 | 93
6 | COc1ccc(C(=O)C2CCN(CCCCNC(=O)c3ccc(NC(=O)c4cc(Cl)cc(Cl)c4)cc3)CC2)cc1 | 100
7 | COc1cccc(CN2CCCN(Cc3cccc(NC(=O)c4cc5ccccc5s4)c3)CC2)c1.O=C(O)C(F)(F)F | 89
8 | COc1ccc(Nc2cc(C)c3cc(NC(=O)c4ccncc4)ccc3n2)cc1 | 98
9 | CC(C)(CNCCOc1ccc(Cl)cc1)c1nc(-c2ccnc(N)n2)c(-c2ccc(Cl)c(O)c2)[nH]1.Cl | 97
10 | O=C(/C=C/c1ccc(Cl)c(Cl)c1)NCCCCCN1CCC(NC(=S)Nc2ccc(F)cc2F)CC1 | 100
11 | CC(C)NC[C@@H](O)[C@H](Cc1ccccc1)NC(=O)c1cc2c3c(c1)c(C(C)C)cn3CCS(=O)(=O)N2C.O=CO | 98
12 | CC(=O)Nc1ccc(C(=O)Nc2cccc(-c3cccc(-c4nc5cccc(C)c5[nH]4)c3)c2)cn1 | 100
13 | CCCCN(CCCC)/C(=N/C(=N)Nc1ccc(Cl)cc1)NCCCCCCN/C(=N\C(=N)Nc1ccc(Cl)cc1)N(CCCC)CCCC | 81
14 | CCCN(CCC)CC(O)COc1ccccc1C(=O)Nc1ccccc1 (stereo unspecified) | 92
15 | CN1CCC(N2CCN(Cc3ccc(-c4ccc(-c5nc6ccccc6[nH]5)s4)cc3)CC2)CC1.O=C(O)C(F)(F)F | 100
16 | N#Cc1cccc(C(=O)Nc2cccc(-c3ccc(C(=O)Nc4cccnc4)cc3)c2)c1 | 89
17 | CC(=O)Nc1ccc(CN2Cc3ccc(NC(=O)Nc4ccc(Oc5ccccc5)cc4)cc3C2)s1 | 91
18 | CCC(C)OC(=O)C1=C(C)NC2=C(C(=O)CC(c3ccc(OC)c(OC)c3)C2)C1c1ccc(C)o1 (stereo unspecified) | 93

Row | SMILES | Inhibition [%]
19 | Cc1ccc2[nH]c(-c3ccc(C=CC(=O)NCc4ccc(Cl)c(Cl)c4)cc3)nc2c1 | 96
20 | CCNc1cc(C(=O)N[C@@H](Cc2ccccc2)[C@H](O)CNCCC(C)c2ccccc2)cc(N2CCCC2=O)c1.O=C(O)C(F)(F)F (stereo partly specified) | 99
21 | CC1CCCN(c2ccc(NC(=O)c3cccs3)cc2[N+](=O)[O-])C1 (stereo unspecified) | 96
22 | COC(=O)c1cccc(N2CCN(CCCNC(=O)/C(=C/C=C/c3cc4cc(Cl)c(Cl)cc4[nH]3)OC)CC2)c1.Cl | 100
23 | O=[N+]([O-])c1ccc(C2=NN(S(=O)(=O)c3c(Cl)cc(Cl)cc3Cl)CCCC2)cc1 | 99
24 | CCCN(C(=O)c1ccccc1C)c1nnc(-c2cccc(C)c2)s1 | 91
25 | COc1ccccc1-c1cccc(-c2cccc(NC(=O)c3ccc([N+](=O)[O-])o3)c2)n1 | 97
26 | FC(F)(F)c1ccc2[nH]c(-c3ccc(-c4ccc(CNCCN5CCNCC5)cc4)cc3)nc2c1.O=C(O)C(F)(F)F | 92
27 | O=C(NC1CC1)c1ccc(N2CCCC(COc3ccccc3F)C2)nc1 (stereo unspecified) | 87
28 | COc1ccc(Cl)cc1NC(=O)CN(C)C(=O)c1cnn(-c2ccccc2)n1 | 100
29 | C(=C(c1cccs1)c1cccs1)c1ccc(CNC2CCN(Cc3ccccc3)CC2)cc1.Cl | 98
30 | Cc1cccc(C)c1N1CCN(C2CCC(NC(=O)c3cc4ccccc4[nH]3)CC2)CC1 (stereo unspecified) | 100
31 | COc1ccc(CCN(C)CCOc2ccc(NC(=O)COc3ccc4sc5ccccc5c(=O)c4c3)cc2)cc1OC | 100
32 | Cc1[nH]c(C)c(-c2ccc(-c3ccc(C(F)F)cc3)nc2)c(=O)c1Cl | 97
33 | CN1CC[C@@H](Oc2cc(NC(=O)Nc3ccc(Cl)c(C(F)(F)F)c3)ccc2Cl)C1 | 100
34 | N#Cc1cc(C(=O)Nc2ccccc2)c(N)nc1SCC(=O)Nc1ccc(Br)cc1 | 100
35 | CN1CCC(Oc2ccc(NC(=O)c3ccc4c(=O)n(Cc5ccccc5)cnc4c3)cc2Cl)CC1 | 95
36 | O=C(C=Cc1ccc(Cl)c(Cl)c1)NCCCCCN1CCC(CCCNC(=O)c2ccc3c(c2)OCO3)CC1 | 98
